# Sampled rows, rich in hits. Any-hit rate of the full collection: about 3.3%.
# PI4K2A inh – PI4K2A (human) kinase inhibition; purified PI4K2A, ADP-Glo luminescence, 1 h; stronger effect = lower value; activity change, negative = inhibition, % at 76.9 µM; hit rate 0.13% among 420,000; AID 1346378; in the data active = activity change below about -50%; inconclusive = mostly about -30% to -49%;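 also: -100% = wells without enzyme as full effect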
#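 ADP-Glo luminescence measured ADP generated by PI4K2A enzyme (4 ug/mL before mixing) with 1.2 mM PI substrate (pre-mix) and 300 microM ATP (pre-mix). Tris pH7.5 buffer with MgCl2, Triton X-100; 1 h reaction at ambient temperature.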
# PI5P4K alpha inh – PI5P4K alpha (human) kinase inhibition; P48426; PI5P4Kalpha enzyme, ADP-Glo luminescence, 60 min; stronger effect = lower value; max response, %; hit rate 1.2% among 330,000; active = max response of -50% or lower; inconclusive = between -30% and -50%; inactive = -30% or higher; also: value at the top dose of about 77 µM; % is scaled to controls: 0 for no effect and ±100 for the full control effect
#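 Quantitative HTS of the MLSMR library against PI5P4Kalpha with substrate. ATP added last at 5 microM final; room temperature, 60 minutes. Remaining ATP depleted, ADP converted and read as luminescence.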
# D3 ag – D3 dopamine receptor (human) agonism; P35462; D3R DiscoveRx beta-arrestin cells, luminescence, 90 min; max activation, %; hit rate 0.58% among 410,000; AID 652048; in the data active = max activation above about 30%; also: 0% is about no effect
# Target sequence (P35462 whole entry, looked up): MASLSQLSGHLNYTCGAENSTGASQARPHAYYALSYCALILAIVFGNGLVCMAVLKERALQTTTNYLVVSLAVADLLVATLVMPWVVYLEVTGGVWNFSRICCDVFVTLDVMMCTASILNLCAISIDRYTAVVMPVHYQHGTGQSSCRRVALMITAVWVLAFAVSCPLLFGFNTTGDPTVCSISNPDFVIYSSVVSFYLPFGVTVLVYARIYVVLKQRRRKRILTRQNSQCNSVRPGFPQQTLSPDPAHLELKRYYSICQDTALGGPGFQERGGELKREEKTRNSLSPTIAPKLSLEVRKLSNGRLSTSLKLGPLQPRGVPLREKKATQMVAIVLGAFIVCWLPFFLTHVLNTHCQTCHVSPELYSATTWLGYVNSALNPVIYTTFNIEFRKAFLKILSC
#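 Agonist-mode cell screen: cells plated at 1500/well and incubated overnight at 37 °C, then exposed to library compounds for 90 min at 37 °C. Detection reagent was added for 30–60 min at room temperature, and luminescence was read.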
# LDHA inh – blocks human lactate dehydrogenase A. P00338. purified LDHA, NADH/diaphorase-resazurin fluorescence; stronger effect = lower value. activity change, % (values are at about 110 or 230 µM). hit rate 0.15% among 480,000. AID 1347041; in the data active = activity change below about -30%; inconclusive = mostly about -25% to -30%;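 also: plate controls were DMSO wells for no effect and wells without enzyme for full effect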
#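 Enzyme activity of human lactate dehydrogenase 5 (2 nM; 0.06 mM NADH, 0.2 mM pyruvate, 5 min, RT) is measured via a resazurin/diaphorase fluorescence readout of residual NADH.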
# DRD3 antagonist – D3 dopamine receptor (human) antagonism; P35462; D3R cells, DiscoveRx beta-arrestin luminescence, antagonist mode; stronger effect = lower value; max response, negative = inhibition, %; hit rate 2.5% among 360,000; AID 652054; in the data active = max response below about -50%; inconclusive = no clear call, values can overlap the other calls; also: % is scaled to controls: 0 for no effect and ±100 for the full control effect
#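 Cells plated overnight at 1500 cells/well, then exposed to library compounds with dopamine controls for 90 minutes at 37 degrees C. DiscoveRx reagent added for 30–60 minutes at room temperature; luminescence read, quantitative HTS format.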
# The depositor's hits bear a star; ? = inconclusive; . = no result given; ! = not confirmed by another sample.
SMILES,PI4K2A inh,PI5P4K alpha inh,D3 ag,LDHA inh,DRD3 antagonist
CCc1[nH]nc2c1C(c1ccc(Br)s1)C(C#N)=C(N)O2 (stereo not given),-16,?,-2,1,-56*
CC(=O)Nc1ccc(-c2ccnc3c2CC(C(=O)Nc2ccc(Cl)c(C(F)(F)F)c2)O3)cc1 (stereo not given),5,-13,-9,-6,-66*
O=c1c(O)c(-c2cc(O)c(O)c(O)c2)oc2cc(O)cc(O)c12,-1,-90*,0,5,0
Cc1cccnc1C(NC(=O)C1CCN(Cc2ccc3ccccc3n2)CC1)c1ccc(Cl)cc1 (stereo not given),-6,-4,-12,-5,-68*
COc1ccccc1-c1noc(CCCC(=O)Nc2cccc(C(F)(F)F)c2)n1,-2,.,-21,3,.
Cc1ccc(NC(=S)NNc2ccc([N+](=O)[O-])cc2S(=O)(=O)Nc2ccccc2C(=O)O)cc1C,2,-73*,-11,14,-2
C/C=C\C=C/C(=O)Nc1cccc(C2=NOC3(C2)C[C@@H](C(N)=O)N(C(=O)/C=C/CC)C3)c1 (stereo not given in full),-17,-65*,7,4,0
Cc1cc(Cl)c2oc(C(=O)N(C)Cc3cc(C)[nH]n3)c(C)c2c1,-7,17,1,-1,-6
COc1ccc2c(CNc3ccccc3)cc(=O)oc2c1,.,.,.,3,.
CN1C(c2ccccc2)CC2CN(c3ccccc3)C(=O)C21 (stereo not given),1,.,.,.,.
COCCn1c(SCC(=O)NC2CCCC2)nc2ccccc2c1=O,2,5,4,-2,2
CCOc1cccc(CNc2ccc(F)cc2)c1,.,.,.,20,.
COc1ccc(-n2cccc2/C=C2\C(=N)N3N=C(c4ccco4)SC3=NC2=O)cc1,0,-53*,6,-24,-5
O=C(COc1ccccc1[N+](=O)[O-])Nc1cc(Cl)ccc1C(=O)O,-1,-55*,-4,-8,-4
CCOC(=O)C1C(=O)C=C(c2ccc(F)cc2)CC1c1ccc(CC)cc1 (stereo not given),.,.,.,-2,.
C[n+]1c(-c2ccccc2)cc2c(=Cc3ccc([N+](=O)[O-])cc3)c3ccccc3n21,?,?,-24,30,0
CC(=O)NCCNC(=O)CCc1ncc(-c2ccc(F)cc2F)o1,.,.,.,-1,.
COc1cc(/C=C(/C#N)C(=O)OC(C)C)cc(Br)c1O,.,.,.,4,.
CC(=O)c1cccc(NC(=O)CSc2ccc(-c3ccco3)nn2)c1,-17,?,2,4,5
CCOc1ccccc1Nc1nc(-c2cccc(Cl)c2)c2c(n1)-c1ccccc1OC2,1,.,-9,1,.
C=CCOc1ccc(/C=C2\SC(=S)N(NS(=O)(=O)c3ccccc3)C2=O)cc1,-4,-56*,10,-5,2
Cc1ccc(C)c(S(=O)(=O)Nc2ccc(O)c3ccccc23)c1,-26,0,-11,44,?
O=C(CN1CCN(c2ccccn2)CC1)N1c2ccccc2Sc2ccc(C(F)(F)F)cc21,1,9,-9,0,-62*
CCN(Cc1ccccc1)C(=O)C1CCN(Cc2ccc(OC)c(OC)c2OC)CC1,6,.,-35,-19,-51*
Cc1noc(C)c1CSc1nc2ccccc2nc1NS(=O)(=O)c1ccc(Cl)cc1,-21,-12,0,-6,-51*
SMILES,PI4K2A inh,PI5P4K alpha inh,D3 ag,LDHA inh,DRD3 antagonist
COc1c(C)cc(S(=O)(=O)NCc2ccco2)c(C)c1C,-1,4,31*,-6,4
O=c1ccc2cc([N+](=O)[O-])c(CCO)cc2o1,5,-3,5,-4,-52*
CCOC(=O)C(NC(=O)C(C)Oc1ccc(Cl)cc1Cl)C(=O)OCC (stereo not given),.,.,.,-3,.
CCOc1ccc(C(NC(C)=O)c2cc(Cl)c3cccnc3c2O)cc1 (stereo not given),.,.,.,9,.
COc1ccc([C@H]2CC(=O)C=C(c3cccc(CO)c3)C2)cc1OC,2,-4,8,0,31
COC(=O)c1cc2c(ccn2-c2ccc(F)cc2)n1Cc1ccc(OC)cc1,-2,11,-5,-1,-13
Cc1ccc(Cl)cc1-c1cc(C(=O)NCc2ccccc2)[nH]n1,-1,0,-14,-4,-51*
N#C/C(=C\c1ccc(-c2cccc(Br)c2)o1)c1nc2ccccc2[nH]1,.,.,.,12,.
CCN(CC)CCNC(=O)c1ccc(Sc2ccc(C)cc2)c(NC(C)=O)c1,5,0,-16,-12,-88*
COC(=O)N1C(=O)[C@@](c2ccccc2)(C2CCCCC2)N1C(=O)OC,2,-2,-14,0,-54*
CCc1nc2ccc(C(=O)Nc3cc(-c4ccccc4)ccc3OC)cn2c1N(C)CCCc1ccccc1,-4,-8,-15,-7,?
C/C(=N\Nc1ccc([N+](=O)[O-])cc1)c1ccc(Br)cc1,.,.,.,5,.
Cc1ccc(C(=O)O/N=C(\c2ccccc2)c2ccccn2)cc1,.,.,.,40,.
Cc1ccc(F)cc1-c1cc(C(=O)NCc2cc(C(F)(F)F)cc(C(F)(F)F)c2)[nH]n1,2,4,-13,-5,-70*
Cn1cc(C(=O)CN2C(=O)COc3ccccc32)c2ccccc21,.,.,.,6,.
CC(=O)c1cccc(OCC(O)CNCC2COc3ccccc3O2)c1 (stereo not given),2,-3,37*,-20,-51*
CCN(CC)CCCN(Cc1cc2ccc(C)c(C)c2[nH]c1=O)C(=O)NC1CCCCC1,0,.,-55,-1,-57*
COc1ccc(-c2cc(C(=O)NCCN3CCOCC3)c3ccccc3n2)c(OC)c1,0,.,-23,4,-55*
O=C1NC[C@H](Cc2ccccc2)N(C[C@@H]2CCCN2C[C@H](Cc2ccc(O)cc2)N2C[C@H](Cc3ccc(O)cc3)N(CCc3ccccc3)C(=O)C2=O)C1=O,6,-2,2,-3,15
OC(COc1cccc2ccccc12)CN1CCN(c2ccccc2)CC1 (stereo not given),-5,-6,35*,-1,-54*
CC(=O)c1ccc(NC(=O)CN2CCN(CC(=O)Nc3ccc(C(C)=O)cc3)CC2)cc1,4,3,4,1,9
COc1cc(O)cc2oc(-c3ccccc3)cc(=O)c12,.,.,.,14,.
O=C1C(Cl)=C(NCCc2ccccc2)C(=O)c2ccccc21,-10,-85*,-13,55,-71*
COc1ccc(Nc2cccccc2=O)cc1,0,-2,0,-6,-8
S=C(Nc1ccccc1)N1CCN(Cc2ccccc2)CC1,6,0,-8,-5,-2
SMILES,PI4K2A inh,PI5P4K alpha inh,D3 ag,LDHA inh,DRD3 antagonist
Cc1ccc(/C=N/NC(=O)c2c[nH]c3ccccc23)s1,-3,6,-16,0,-19
OCC[C@@H]1C[C@H](O)[C@@H](O)[C@]2(OCc3ccc(CO)cc32)O1,1,-6,-15,-8,-64*
O=C(NCCN1CCN(c2ccccc2)CC1)Nc1ccc(Cl)cc1,-1,3,-24,-6,-55*
COc1ccccc1OCCCSc1nc(-c2ccc(C(C)(C)C)cc2)nc2cc(=O)[nH]n12,-5,.,31*,6,.
COc1ccc(-c2ccc(-c3nc4ccc(C)cn4c3NC3CCCCC3)cc2OC)cc1,-1,0,55*!,-1,43
CC(=O)c1ccc(NC(=O)CSc2nnc(-c3ccco3)c(-c3ccco3)n2)cc1,?,-64*,7,31,?
Cn1c(=O)cc(SCC(=O)NCCCN2CCN(c3ccc(F)cc3)CC2)c2ccccc21,1,0,-7,-8,-69*
COc1cc(-c2nc(=S)[nH][nH]2)cc(OC)c1OC,3,-79*,-4,3,-17

# Screens deposited in PubChem BioAssay by National Center for Advancing Translational Sciences (NCATS).
